# Out of some 52,000 compounds screened, about 4,300 (8.3%) were called active. Cut-off read from the data, not from the text of the source: active = survival mostly below about 52% (no sharp cut-off); inactive = mostly above about 56%. What follows is part of a selection rich in actives, with near analogues and random picks from the rest.
# Test system: DeltatarO mutant
# Experiment: growth inhibition of S. aureus wild type versus tarO mutant, primary screen, teichoic acid synthesis inhibitors, RN4220, OD600 (AID 463173)
# Settings: OD600, 18 h, hits give low values, screened at 18.75 µg/mL (by protocol)
row,Structure (SMILES),survival
1,CC(CNC(=O)c1ccc2c(c1)nc1n2CCCCC1)c1ccccc1 (stereo not given),62% (inactive)
2,COc1ccc(OC)c(/C=C(/C#N)c2nc(-c3ccc(-c4ccccc4)cc3)cs2)c1,52% (inactive)
3,CCCS(=O)(=O)N1CCN(Cc2ccc(OC)c(OCC)c2)CC1,97% (inactive)
4,Cc1cccc(C(c2sc3nc(-c4ccco4)nn3c2O)N2CCN(Cc3ccccc3)CC2)c1 (stereo not given),94% (inactive)
5,CC(C)COc1ccc(C(=O)Nc2cc(-c3ccccc3)no2)cc1,85% (inactive)
6,O=C(CSc1ncn(-c2ccccc2)n1)c1ccc(Cl)cc1,74% (inactive)
7,CC(C(=O)Nc1ccccc1C(F)(F)F)n1nnc2sc3c(c2c1=O)CCCC3 (stereo not given),81% (inactive)
8,Cc1cccc(-n2ncc(C(=O)NCc3ccco3)c2C2CCN(C(=O)OC(C)(C)C)CC2)c1,81% (inactive)
9,CC(C)c1ccc(OCC(=O)Nc2c(C(=O)c3ccc(F)cc3)oc3ccccc23)cc1,65% (active)
10,COc1ccc(NC(=O)c2nc(S(=O)(=O)Cc3ccc(C)cc3)ncc2Cl)cc1,32% (active)
11,CCn1cc(C(=O)NCc2ccc(Cl)cc2)c(=O)c2cc(S(=O)(=O)N(C)C3CCCCC3)ccc21,70% (inactive)
12,O=C(CSc1nc2c([nH]c3ccccc32)c(=O)n1-c1cccc(Cl)c1)c1ccccc1,47% (active)
13,Cc1cccc(OCCCn2c(CCNC(=O)C(C)(C)C)nc3ccccc32)c1,77% (inactive)
14,Cc1ccc(C)c(N/C=C(\C#N)c2nc3ccccc3o2)c1,95% (inactive)
15,Cc1cc(C)c(OCCOCCn2c(-c3ccc(Cl)cc3)nc3ccccc3c2=O)c(C)c1,43% (active)
16,CN(CCCNC(=O)Cn1ncc2c([nH]c3ccccc32)c1=O)Cc1ccccc1,100% (inactive)
17,CC(C)Sc1nc2sc3c(c2c(=O)n1Cc1ccccc1)CCCC3,13% (active)
18,O=C(NCc1ccc(F)cc1)c1ccc2c(c1)N(Cc1c(F)cccc1Cl)C(=O)CS2,40% (active)
19,O=C(CSc1cn(CC(=O)N2CCCCC2)c2ccccc12)NCc1ccc(F)cc1,70% (inactive)
20,CCN1CCN(C(c2cccc(F)c2)c2c(O)cc(C)n(CCOC)c2=O)CC1 (stereo not given),73% (inactive)
21,COc1ccc(CNC(=O)Cn2c(SCC(=O)Nc3ccc(OC)cc3)nc3ccccc32)cc1,89% (inactive)
22,COc1ccc(N(C)C(=O)c2oc(=O)c3ccccc3c2-c2ccc(C)cc2)c(OC)c1,97% (inactive)
23,CSc1ccc(CNC(=O)Cn2c(-c3cccs3)cc3cc(F)ccc32)cc1,101% (inactive)

row,Structure (SMILES),survival
1,O=C(Nc1cccc(C(F)(F)F)c1)N1CCC(CN2CCCCCC2)CC1,83% (inactive)
2,Cc1ccc(-n2nnnc2CNC(=O)c2ccc(F)cc2)cc1C,106% (inactive)
3,CCc1ccc(NC(=O)COC(=O)CCCC2=NS(=O)(=O)c3ccccc3N2)cc1,109% (inactive)
4,O=C(O)CCCc1nc2ccccc2s1,75% (inactive)
5,CCc1ccc(NC(=O)CSc2cn(CC(=O)N3CCCC3)c3ccccc23)cc1,97% (inactive)
6,COc1ccc(NC(=O)CCS(=O)(=O)c2ccc3nc(C)sc3c2)cc1Cl,44% (inactive)
7,O=C(CCSCc1cccc(Cl)c1)NCCc1ccc(Cl)cc1,76% (inactive)
8,Cc1ccc(C)c(CSc2cn(CCNC(=O)c3ccccc3F)c3ccccc23)c1,35% (active)
9,CCc1cc(C(=O)NC(C)c2ccccc2)no1 (stereo not given),60% (inactive)
10,CCCOc1ccc(C(=O)Nc2ccc3oc(-c4ccncc4)nc3c2)cc1,62% (inactive)
11,CCN(CC)CCCNC(=O)CN1N=C(c2ccccc2)CCC1=O,87% (inactive)
12,O=C(CSc1nnc(-c2ccc(F)cc2)o1)N1CCCc2ccccc21,72% (inactive)
13,Cc1nc2c(c(C)nn2-c2ccccc2)c(C)c1CCC(=O)NCc1ccccc1,70% (inactive)
14,Cc1cccc(-c2nc(CS(=O)CC(=O)NCc3ccc(Cl)cc3)c(C)o2)c1 (stereo not given),61% (inactive)
15,Cc1ccc(C(=O)COC(=O)c2cccc(NC(=O)c3ccc(Cl)cc3Cl)c2)cc1,61% (inactive)
16,Cn1c(=O)c2sccc2n2c(CCCC(=O)Nc3ccc(Oc4ccc(Cl)cc4)cc3)nnc12,24% (active)
17,Cc1nc2cc3ccccc3cc2c(=O)[nH]1,47% (active)
18,O=C(CSCc1ccc(F)cc1)N1CCN(c2ccccc2F)CC1,102% (inactive)
19,O=C(c1ccc2c(c1)C(=O)N(CCCO)C2=O)c1ccc2c(c1)C(=O)N(CCCO)C2=O,70% (inactive)
20,Cc1ccc(NC(=O)CSc2nc3nccnc3c(=O)n2CCc2c[nH]c3ccccc23)c(C)c1,45% (active)
21,CCc1ccc2oc(C(=O)N(Cc3cccc(Cl)c3)Cc3ccco3)c(C)c2c1,53% (inactive)
22,CCOC(=O)c1c(NC(=O)c2cc(=O)c3ccc(C)cc3o2)sc(C)c1C,100% (inactive)
